ELG1 DNA repair – blocks ELG1-dependent DNA repair in HEK293T cells; AID 504467; Potency, µM (highest dose often 46.1 µM), for inactives: at the top dose activity change, negative = inhibition, usual class: inhibitors; actives 2.3% (n = 330,000); HEK293T ELG1-luciferase reporter, luminescence, 16 h; DNA damage induced by 5-fluorouridine; note: potency is the fitted concentration of half-maximal effect; nearly all actives have a fitted effect of over 55% in size
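Step one: seed 2,000 cells per well. Step two: pin-transfer compound or DMSO alongside 5-fluorouridine. Step three: incubate 16 hr, 37 °C, 5% CO2. Step four: add ONE-Glo, wait 30 min, read luminescence.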
TDP1 cell noCPT – qHTS for Inhibitors of human tyrosyl-DNA phosphodiesterase 1 (TDP1): qHTS in cells in absence of CPT. DT40 Tdp1-/- hTDP1 cells, no CPT, ATP luminescence, 48 h. Potency, µM (series often up to 46.2 µM), inactives show at the top dose activity change, negative = growth inhibition, hits mostly inhibitors. actives 15% (n = 420,000). AID 686978, 2013; note: potency is the fitted concentration of half-maximal effect; nearly all actives have a fitted effect of over 55% in size
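Growth of hTDP1-complemented DT40 Tdp1-knockout cells is measured by ATP luminescence after at least 48 hr compound exposure at 37 °C, with DMSO substituting for the 20 nM CPT used in the parallel screen.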
DT40 TDP1 CPT – DT40-hTDP1 cell growth loss with CPT; chicken DT40 Tdp1-/-;hTDP1 cells + 20 nM CPT, ATP luminescence, 48 h; Potency, µM (highest dose often 46.2 µM), without a hit: top-dose activity change, negative = growth inhibition, most hits filed as inhibitors; actives 12% (n = 420,000); note: potency is the fitted concentration of half-maximal effect; nearly all actives have a fitted effect of over 55% in size
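Chicken DT40 Tdp1-/- cells complemented with human TDP1, 400 cells/well, exposed to compounds plus 20 nM camptothecin for at least 48 h at 37 C; viability read as ATP content by CellTiter-Glo luminescence.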
IL-1B inflam inh – inhibitors of inflammasome signaling (IL-1 beta secretion) | THP-1 LPS/ATP IL-1B secretion, AlphaLISA, 16 h; hits give low values | activity change, % at 57.5 µM | actives 4.7% (n = 360,000) | AID 743279; in the data active = activity change below about -50%; inconclusive = mostly about -30% to -49%
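THP-1 cells pretreated 1 hr with compounds (up to 57.5 uM final), then stimulated with LPS (250 ng/mL final) plus ATP (1.25 mM final); secreted IL-1B measured by AlphaLISA after 16 hr, decreased signal indicating inhibition.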
RORg inh – inhibitors of mouse ROR gamma transcriptional activity; P51450; Drosophila S2 Gal4-RORgamma UAS-luciferase reporter, 20 h; Potency, µM (highest dose often 53.6 µM), for inactives: at the top dose activity change, negative = inhibition, actives largely listed as inhibitors; actives 5.4% (n = 310,000); note: potency is the fitted concentration of half-maximal effect; nearly all actives have a fitted effect of over 60% in size
Target sequence (P51450 whole entry, looked up, the tested form may be a part): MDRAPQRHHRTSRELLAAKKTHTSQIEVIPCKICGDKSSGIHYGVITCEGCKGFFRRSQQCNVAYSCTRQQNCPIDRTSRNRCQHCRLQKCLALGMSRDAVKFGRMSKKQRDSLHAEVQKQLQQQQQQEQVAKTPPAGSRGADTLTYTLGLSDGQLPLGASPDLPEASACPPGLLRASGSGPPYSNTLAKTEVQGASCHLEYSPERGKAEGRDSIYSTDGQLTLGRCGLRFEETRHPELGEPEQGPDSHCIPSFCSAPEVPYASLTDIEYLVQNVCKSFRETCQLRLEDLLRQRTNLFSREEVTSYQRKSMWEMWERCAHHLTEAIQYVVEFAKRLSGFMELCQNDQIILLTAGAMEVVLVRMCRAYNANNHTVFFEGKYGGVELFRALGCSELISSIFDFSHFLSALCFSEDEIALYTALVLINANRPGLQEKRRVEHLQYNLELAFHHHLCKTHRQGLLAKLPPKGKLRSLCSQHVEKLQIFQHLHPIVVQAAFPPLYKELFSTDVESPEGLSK
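Read-out: Photinus luciferase luminescence; inhibitors lower reporter signal. Insect Schneider cells with Gal4-ROR gamma fusion under metallothionein promoter, UAS reporter; 700 uM final copper sulfate induction, 20 hr, ambient temperature.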
Gal4-VP16 FLuc – Gal4-VP16 reporter inhibition counter-screen; Potency, µM (top dose mostly 53.6 µM), inactives show at the highest dose activity, negative = inhibition, actives largely listed as inhibitors; actives 3.5% (n = 310,000); Drosophila S2 Gal4-VP16 UAS-luciferase, luminescence, 20 h; AID 2546;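 note: Gal4-VP16 expression switched on by copper sulfate through the metallothionein promoter; potency is the fitted concentration of half-maximal effect; nearly all actives have a fitted effect of over 50% in size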
Starred values were filed as active, the others as inactive; ! = repeats disagree; [ ] = remark or other dose. Sampled rows, rich in hits. Any-hit rate of the full collection: about 21%. Unless noted, calls come from the whole dose curve; as a rule, active = well fitted curve in the direction sought with a large enough effect; inconclusive = small, poorly fitted or top-dose-only effect, or another doubt; inactive = no such curve, though single readings can be large; an effect the other way counts as inactive or inconclusive. % is set by controls: 0 for no effect and ±100 for the full control effect.

What do the screens show for `S=C(NCc1ccc(Cl)c(Cl)c1)NCc1ccco1`?
ELG1 DNA repair: -4.2%; TDP1 cell noCPT: -9.9%; DT40 TDP1 CPT: -20.4%; IL-1B inflam inh: 6.1; RORg inh: inconclusive; Gal4-VP16 FLuc: inconclusive

What do the screens show for `COC(=O)c1[nH]c2ccc(Br)cc2c1NC(=O)CN1CCN(C2CCCCC2)CC1`?
ELG1 DNA repair: inconclusive; TDP1 cell noCPT: 20.6µM*; DT40 TDP1 CPT: 25.9µM*; IL-1B inflam inh: -99.6*; RORg inh: -85.1%; Gal4-VP16 FLuc: inconclusive

What do the screens show for `CCOC(=O)NC(=O)COC(=O)CCCSc1nc2ccccc2s1`?
ELG1 DNA repair: 1.0%; TDP1 cell noCPT: 12.6%; DT40 TDP1 CPT: 9.0%; IL-1B inflam inh: 25.4; RORg inh: 7.08µM*; Gal4-VP16 FLuc: 8.91µM*

How did S=C(Nc1ccc2nsnc2c1)NC1CCCCC1 do in these assays?
ELG1 DNA repair: inconclusive; TDP1 cell noCPT: inconclusive; DT40 TDP1 CPT: inconclusive; IL-1B inflam inh: -15.3; RORg inh: 2.51µM*; Gal4-VP16 FLuc: 5.01µM*

What do the screens show for `CCCCOc1cccc(OCC(=O)Nc2nc3ccccc3[nH]2)c1`?
ELG1 DNA repair: 8.1%; TDP1 cell noCPT: inconclusive; DT40 TDP1 CPT: 20.6µM*; IL-1B inflam inh: 0.6; RORg inh: 15.8µM*; Gal4-VP16 FLuc: inconclusive

Results for CCOc1ccc2nc(SCC3CC3(Cl)Cl)[nH]c2c1 (stereo not drawn) ?
ELG1 DNA repair: inconclusive; TDP1 cell noCPT: 18.4µM*; DT40 TDP1 CPT: inconclusive; IL-1B inflam inh: -61.9*; RORg inh: 7.9%; Gal4-VP16 FLuc: 7.6%

What do the screens show for `O=C(NC1CCCC1)C(c1cccnc1)N(C(=O)c1csnn1)c1ccccc1Cl` (stereo not drawn)?
ELG1 DNA repair: 0.3%; TDP1 cell noCPT: -6.7%; DT40 TDP1 CPT: -11.3%; IL-1B inflam inh: 31.0; RORg inh: inconclusive; Gal4-VP16 FLuc: 0.1%

Results for COc1ccc(CN2C(=O)N(c3ccc(F)cc3)C(=O)C2CC(=O)Nc2ccccc2)cc1 (stereo not drawn) ?
TDP1 cell noCPT: 13µM*; DT40 TDP1 CPT: 13µM*

How did COc1cccc(NC(=O)CN2C(=O)C3(SCC(=O)N3c3cc(C)cc(C)c3)c3ccccc32)c1 (stereo not drawn) do in these assays?
TDP1 cell noCPT: inconclusive; DT40 TDP1 CPT: 18.4µM*

How did Cc1c(Cl)cccc1NC(=S)Nn1cnnc1 do in these assays?
ELG1 DNA repair: -4.7%; TDP1 cell noCPT: -3.0%; DT40 TDP1 CPT: 3.3%; IL-1B inflam inh: inconclusive; RORg inh: inconclusive; Gal4-VP16 FLuc: -9.2%

Results for CCc1nc2c(OCCOC)cccn2c1N(C)C(=O)c1ccco1 ?
TDP1 cell noCPT: -6.8%; DT40 TDP1 CPT: -0.4%; IL-1B inflam inh: 14.7

How did COc1ccc(S(=O)(=O)N2CCN(CCOc3ccccc3Cl)CC2)cc1OC do in these assays?
ELG1 DNA repair: inconclusive; TDP1 cell noCPT: inconclusive; DT40 TDP1 CPT: 23.1µM*; IL-1B inflam inh: -15.9

What do the screens show for `Oc1cc(-n2cccn2)c(O)cc1-n1cccn1`?
ELG1 DNA repair: inconclusive; TDP1 cell noCPT: 4.11µM*; DT40 TDP1 CPT: 5.8µM*; IL-1B inflam inh: -3.5; RORg inh: inconclusive; Gal4-VP16 FLuc: 12.6µM*

How did COC(C[C@@H]1O[C@@H]1C(=O)COCc1ccccc1)OC do in these assays?
ELG1 DNA repair: 1.3%; TDP1 cell noCPT: inconclusive; DT40 TDP1 CPT: 18.4µM*; IL-1B inflam inh: 51.3; RORg inh: -24.7%; Gal4-VP16 FLuc: -4.3%

How did C=CCN(C(=O)CSC1=NC(=O)CN1C(C)=O)c1nc(C)c(-c2ccccc2)s1 do in these assays?
ELG1 DNA repair: inconclusive; TDP1 cell noCPT: 18.4µM*; DT40 TDP1 CPT: inconclusive; IL-1B inflam inh: -88.9*; RORg inh: 12.6µM*; Gal4-VP16 FLuc: inconclusive

Results for Cc1ccc(NC(=O)Cn2c(=O)c3cccn3c3ccccc32)c(C)c1 ?
ELG1 DNA repair: -6.4%; TDP1 cell noCPT: 1.8%; DT40 TDP1 CPT: -5.7%; IL-1B inflam inh: inconclusive; RORg inh: 1.2%; Gal4-VP16 FLuc: -7.9%

Results for COc1ccc([C@H]2CC(=O)C=C(c3ccc(C)cc3)C2)cc1OC ?
ELG1 DNA repair: inconclusive; TDP1 cell noCPT: inconclusive; DT40 TDP1 CPT: 18.4µM*; IL-1B inflam inh: -12.6

How did Cc1cc(C)cc(OCCSc2nc3ccc(NC(=O)c4ccc5c(c4)OCO5)cc3s2)c1 do in these assays?
TDP1 cell noCPT: 5.17µM*; DT40 TDP1 CPT: inconclusive

How did COC(=O)c1ccc2c(=O)n3nc(Nc4cc(OC)ccc4OC)sc3nc2c1 do in these assays?
TDP1 cell noCPT: -17.0%; DT40 TDP1 CPT: inconclusive

How did COc1ccc(CNc2ncncc2-c2ccoc2)c(OC)c1 do in these assays?
TDP1 cell noCPT: inconclusive; DT40 TDP1 CPT: 23.1µM*; RORg inh: 11.5%; Gal4-VP16 FLuc: 1.2%

How did Cc1ccc(N2CC(C)Cn3c2nc2c3c(=O)[nH]c(=O)n2C)cc1C (stereo not drawn) do in these assays?
ELG1 DNA repair: 9.2µM*; TDP1 cell noCPT: inconclusive; DT40 TDP1 CPT: -19.2%; IL-1B inflam inh: 30.5; RORg inh: 4.3%; Gal4-VP16 FLuc: 4.2%

What do the screens show for `COc1cccc(-c2nn(C)c3sc(C(=O)N4CCN(c5cccc(C(F)(F)F)c5)CC4)cc23)c1`?
TDP1 cell noCPT: 25.9µM*; DT40 TDP1 CPT: 16.4µM*

Results for CC(=O)c1cccc(NC(=O)c2ccoc2C)c1 ?
ELG1 DNA repair: 8.4%; TDP1 cell noCPT: -2.1%; DT40 TDP1 CPT: 8.7%; IL-1B inflam inh: 42.7; RORg inh: 13.4%; Gal4-VP16 FLuc: 8.1%

How did CCc1ccc(OCC(=O)N2CCN(c3ccccc3F)CC2)cc1 do in these assays?
ELG1 DNA repair: -6.9%; TDP1 cell noCPT: -3.2%; DT40 TDP1 CPT: -22.2%; IL-1B inflam inh: -6.4; RORg inh: 35.8%; Gal4-VP16 FLuc: 18.3%

Results for COC(=O)c1ccc2c(c1)N(Cc1ccc(F)cc1)C(=O)c1ccccc1S2 ?
TDP1 cell noCPT: -12.7%; DT40 TDP1 CPT: -0.3%

Results for CCOc1ccc(C2NC(=O)Cc3cc(OC)c(OC)cc32)cc1 (stereo not drawn) ?
ELG1 DNA repair: 28.6%; TDP1 cell noCPT: -24.7%; DT40 TDP1 CPT: 1.5%; IL-1B inflam inh: 12.5; RORg inh: 3.2%; Gal4-VP16 FLuc: -2.6%

High-throughput results (PubChem)
